The panel holds about 83,000 compounds, 20% with a hit somewhere; the sample as a whole holds those more often.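 96-well plates, one dose, 48 hours. Percent growth reported; active if below 10.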 Values without a mark were called inactive. The source made the active and inactive calls.
What was measured:
HL-60(TB) leukemia = experiment: NCI-60 one-dose screen, 48 h (100 = growth as untreated, 0 = no growth, -100 = all killed); details: 10 µM unless noted
MDA-MB-468 breast = experiment: as above; details: 10 µM unless noted

Structure (SMILES) | growth (HL-60(TB) leukemia) | growth (MDA-MB-468 breast) [%]
Cn1cc(-c2nc(N)nnc2-c2c[nH]c3ccccc23)c2cc(Br)cnc21 | 4.17% (active) | 
NC(=O)c1ccc(-c2ccc3ncnc(N4CCc5cc(F)c(Cl)cc54)c3c2)cn1 | 64.9% | 
COc1ccc2c(c1)C(=N/N=C(\C)c1ccc(OC)c(S(N)(=O)=O)c1)C(=O)N2 | 91.7% | 
COc1ccc(-c2ccc(/C=N/NC(=O)c3[nH]c4ccc(Br)cc4c3-c3ccccc3)s2)cc1 | 95.6% | 
COc1ccc(NC2=C(I)C(=O)C(C)=C(C)C2=O)cc1 | -35.7% (active) | 
COc1ccc(C(=O)COc2ccc(NC(=O)Nc3ccccc3)cc2)cc1 | 91.6% | 
OCCN=Cc1c[nH]c2ccccc12 |  | 119
NC(=Nc1ccccc1)N[N+](=O)[O-] |  | 92.2
